Experimental data from the supplement of paper PMC12645437, “Orthogonal IMiD-Degron Pairs Induce Selective Protein Degradation in Cells” (ACS Chemical Biology, 2025).
The full ranking holds about 8,300 sequences; the median of “log2 fold change of degron read counts, EGFP-low vs EGFP+ sorted cells (limma voom), compound-induced degradation” is about -1.1, and the highest 2% start at about 3.2. For the sample, the highest values were picked, then their nearest neighbours and some sequences at random.

T1: CRBN, Q96SW2
T1 chain: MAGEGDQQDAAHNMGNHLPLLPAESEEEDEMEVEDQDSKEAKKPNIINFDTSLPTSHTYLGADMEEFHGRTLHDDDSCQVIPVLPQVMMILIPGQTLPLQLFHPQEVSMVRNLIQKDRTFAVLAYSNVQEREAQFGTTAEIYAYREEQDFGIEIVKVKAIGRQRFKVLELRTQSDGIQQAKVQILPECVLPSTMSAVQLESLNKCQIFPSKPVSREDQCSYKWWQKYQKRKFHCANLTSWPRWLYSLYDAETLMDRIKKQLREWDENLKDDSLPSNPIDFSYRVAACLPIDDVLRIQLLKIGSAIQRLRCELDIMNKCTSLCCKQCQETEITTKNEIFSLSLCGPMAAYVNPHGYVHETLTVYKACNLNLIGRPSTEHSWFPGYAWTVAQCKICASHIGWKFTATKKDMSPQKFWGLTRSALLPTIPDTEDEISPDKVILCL

B1: 46F_47N_49D_50V_52G_53A_54I_55F_67L_, Q9UKT9 (peptide)
chain: FNCDVCGAIFTQKGNLLRHIKL
B2: 46F_47W_49E_50Q_52G_53A_54K_55F_67L_, Q9UKT9 (peptide)
chain: FWCEQCGAKFTQKGNLLRHIKL
B3: 46L_47M_49N_50Q_52G_53F_54M_55C_67L_, Q9UKT9 (peptide)
chain: LMCNQCGFMCTQKGNLLRHIKL
B4: 46F_47S_49D_50V_52G_53A_54T_55F_67L_, Q9UKT9 (peptide)
chain: FSCDVCGATFTQKGNLLRHIKL
B5: 46F_47D_49E_50I_52G_53H_54G_55F_67L_, Q9UKT9 (peptide)
chain: FDCEICGHGFTQKGNLLRHIKL
B6: 46F_47S_49E_50I_52G_53H_54V_55F_67L_, Q9UKT9 (peptide)
chain: FSCEICGHVFTQKGNLLRHIKL
B7: 46F_47Y_49D_50Q_52G_53A_54I_55F_67L_, Q9UKT9 (peptide)
chain: FYCDQCGAIFTQKGNLLRHIKL
B8: 46F_47F_49P_50I_52G_53A_54G_55F_67L_, Q9UKT9 (peptide)
chain: FFCPICGAGFTQKGNLLRHIKL
B9: 46F_47M_49E_50V_52G_53A_54V_55F_67L_, Q9UKT9 (peptide)
chain: FMCEVCGAVFTQKGNLLRHIKL
B10: 46F_47E_49E_50V_52G_53A_54V_55F_67L_, Q9UKT9 (peptide)
chain: FECEVCGAVFTQKGNLLRHIKL
B11: 46F_47Y_49E_50V_52G_53A_54V_55F_67L_, Q9UKT9 (peptide)
chain: FYCEVCGAVFTQKGNLLRHIKL
B12: 46F_47V_49D_50V_52G_53A_54D_55F_67L_, Q9UKT9 (peptide)
chain: FVCDVCGADFTQKGNLLRHIKL
B13: 46F_47C_49E_50I_52G_53A_54T_55F_67L_, Q9UKT9 (peptide)
chain: FCCEICGATFTQKGNLLRHIKL
B14: 46F_47K_49E_50I_52G_53A_54T_55F_67L_, Q9UKT9 (peptide)
chain: FKCEICGATFTQKGNLLRHIKL
B15: 46F_47A_49E_50I_52G_53A_54T_55F_67L_, Q9UKT9 (peptide)
chain: FACEICGATFTQKGNLLRHIKL
B16: 46F_47F_49E_50I_52G_53A_54T_55F_67L_, Q9UKT9 (peptide)
chain: FFCEICGATFTQKGNLLRHIKL
B17: 46F_47T_49E_50I_52G_53A_54T_55F_67L_, Q9UKT9 (peptide)
chain: FTCEICGATFTQKGNLLRHIKL
B18: 46F_47M_49E_50I_52G_53A_54T_55F_67L_, Q9UKT9 (peptide)
chain: FMCEICGATFTQKGNLLRHIKL
B19: 46F_47R_49E_50I_52G_53A_54T_55F_67L_, Q9UKT9 (peptide)
chain: FRCEICGATFTQKGNLLRHIKL
B20: 46F_47S_49E_50I_52G_53A_54T_55F_67L_, Q9UKT9 (peptide)
chain: FSCEICGATFTQKGNLLRHIKL
B21: 46F_47L_49E_50I_52G_53A_54T_55F_67L_, Q9UKT9 (peptide)
chain: FLCEICGATFTQKGNLLRHIKL
B22: 46F_47Y_49E_50I_52G_53A_54T_55F_67L_, Q9UKT9 (peptide)
chain: FYCEICGATFTQKGNLLRHIKL
B23: 46F_47D_49E_50I_52G_53A_54T_55F_67L_, Q9UKT9 (peptide)
chain: FDCEICGATFTQKGNLLRHIKL
B24: 46F_47Q_49E_50I_52G_53A_54T_55F_67L_, Q9UKT9 (peptide)
chain: FQCEICGATFTQKGNLLRHIKL
B25: 46L_47N_49N_50Q_52G_53F_54H_55C_67L_, Q9UKT9 (peptide)
chain: LNCNQCGFHCTQKGNLLRHIKL
B26: 46F_47G_49E_50I_52G_53R_54Q_55F_67L_, Q9UKT9 (peptide)
chain: FGCEICGRQFTQKGNLLRHIKL
B27: 46F_47S_49P_50I_52G_53R_54C_55F_67L_, Q9UKT9 (peptide)
chain: FSCPICGRCFTQKGNLLRHIKL
B28: 46F_47Y_49D_50Q_52G_53A_54F_55F_67L_, Q9UKT9 (peptide)
chain: FYCDQCGAFFTQKGNLLRHIKL

Biological target: T1, CRBN, Q96SW2
Assay: log2 fold change of degron read counts, EGFP-low vs EGFP+ sorted cells (limma voom), compound-induced degradation; higher = more compound-induced degradation of the degron-EGFP fusion; degrons are variants of IKZF1/3 zinc finger 2; compound dose not given here
Settings: Jurkat, 18 h
[1] = compound: compound 19 (5-tert-butyl-thalidomide)
[2] = compound: compound 22 (5-morpholino-thalidomide)
[3] = compound: compound 33 (diphenyl IMiD analogue)
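Note: pooled lentiviral library of zinc finger degron-EGFP fusions in mCherry-positive Jurkat cells, FACS-sorted after compound exposure, with degron abundance counted by next-generation sequencing.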

Sequence	log2 fold change of degron read counts [1]	log2 fold change of degron read counts [2]	log2 fold change of degron read counts [3]	log2 fold change of degron read counts (compound: thalidomide)
B1	-1.74	-3.02	-1.86	-2.46
B2	2.4	1.97	-0.464	-0.551
B3	-1.58	-1.89	-0.98	-1.42
B4	0.618	0.269	0.317	-0.694
B5	-3.03	-3.17	-3	-2.57
B6	-2.99	-2.93	-2.63	-2.67
B7	-1.03	-1.1	-1.87	-2.56
B8	3.02	2.16	1.63	0.485
B9	-1.47	-0.776	2.27	0.961
B10	-0.492	-0.885	1.58	2.31
B11	3.58	3.79	2.82	0.689
B12	-2.64	-1.98	-2.16	-1.73
B13	2.13	2.25	2.55	2.33
B14	-1.26	-3.54	-2.61	-1.06
B15	3.33	2.04	0.691	0.374
B16	3.27	3.8	1.79	1.49
B17	0.577	2.27	2.39	2.99
B18	-1.21	-0.67	2.2	1.15
B19	-0.98	-0.654	1.54	1.42
B20	2.83	2.57	1.79	1.36
B21	-1.3	-1.41	0.852	1.8
B22	3.58	4.05	2.59	1.19
B23	1.71	0.141	0.186	0.436
B24	0.665	2.58	2.4	3.26
B25	-1.47	-2.01	-1.68	-1.54
B26	-0.21	-0.999	-1.15	-1.42
B27	-0.773	-1.2	0.835	-0.39
B28	-0.965	-1.17	-1.35	-2.48
